Data as given in publication PMC4336329 (PLoS ONE, 2015).
Out of some 310,000 compounds screened, about 14,000 (4.5%) showed an effect of 50% or more. Effects have a minus sign here. The sample as a whole holds a higher share of strong results than the screen did.

target: human ether-à-go-go-related gene (hERG) potassium channel (human, UniProt Q12809); test: primary screen, population patch clamp on CHO cells stably expressing hERG; higher = less effect of the substance
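Note: peak tail current of the secondary pulse compared with the same well before compound.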

human ether-à-go-go-related gene (hERG) potassium channel, sequence (Q12809 whole entry, looked up): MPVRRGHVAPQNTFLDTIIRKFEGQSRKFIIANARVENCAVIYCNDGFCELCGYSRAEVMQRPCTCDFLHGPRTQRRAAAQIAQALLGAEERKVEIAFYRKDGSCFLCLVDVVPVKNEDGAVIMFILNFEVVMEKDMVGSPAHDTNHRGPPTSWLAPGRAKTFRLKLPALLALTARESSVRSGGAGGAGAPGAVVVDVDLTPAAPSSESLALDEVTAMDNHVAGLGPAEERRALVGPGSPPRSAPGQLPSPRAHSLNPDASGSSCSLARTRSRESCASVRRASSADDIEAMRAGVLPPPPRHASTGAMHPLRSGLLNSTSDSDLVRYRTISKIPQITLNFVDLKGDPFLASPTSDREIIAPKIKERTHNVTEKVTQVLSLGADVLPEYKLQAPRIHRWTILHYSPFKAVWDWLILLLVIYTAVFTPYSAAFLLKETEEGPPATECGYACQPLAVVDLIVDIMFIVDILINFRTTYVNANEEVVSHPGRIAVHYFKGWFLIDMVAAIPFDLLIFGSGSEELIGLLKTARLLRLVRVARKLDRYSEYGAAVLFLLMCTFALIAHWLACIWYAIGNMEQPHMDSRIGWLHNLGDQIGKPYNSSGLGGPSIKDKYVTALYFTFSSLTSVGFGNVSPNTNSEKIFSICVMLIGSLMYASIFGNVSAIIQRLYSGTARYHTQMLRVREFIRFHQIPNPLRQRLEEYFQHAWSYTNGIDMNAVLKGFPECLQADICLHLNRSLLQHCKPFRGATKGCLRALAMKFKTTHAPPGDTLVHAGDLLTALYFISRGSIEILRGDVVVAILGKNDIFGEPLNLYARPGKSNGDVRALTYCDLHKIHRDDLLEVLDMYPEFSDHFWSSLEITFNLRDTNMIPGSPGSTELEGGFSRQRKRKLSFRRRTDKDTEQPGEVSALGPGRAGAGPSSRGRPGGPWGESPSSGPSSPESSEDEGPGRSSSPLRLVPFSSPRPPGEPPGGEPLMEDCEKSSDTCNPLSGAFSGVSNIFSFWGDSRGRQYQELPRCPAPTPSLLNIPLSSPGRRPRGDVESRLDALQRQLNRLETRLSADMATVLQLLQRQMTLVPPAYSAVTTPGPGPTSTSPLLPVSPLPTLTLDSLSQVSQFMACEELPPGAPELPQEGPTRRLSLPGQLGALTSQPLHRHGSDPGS

First: Cc1cc(-c2nc(C)c(C(=O)NNS(=O)(=O)c3ccccc3)s2)no1
Second: CN(Cc1c(F)cccc1Cl)C(=O)c1cccc(S(=O)(=O)NCc2ccccc2)c1
The “hERG current change (%, negative = inhibition) at 10uM” value of the first is higher: 11.9% for the first, -28% for the second.

First: Cc1ccccc1-c1nnn(Cc2ccc(F)cc2Cl)n1
Second: Cc1ccccc1OCCn1cnc2cc([N+](=O)[O-])ccc2c1=O
The “hERG current change (%, negative = inhibition) at 10uM” value of the first is higher: 10.6% for the first, -7.38% for the second.

First: Cc1cc(C)c2c(CN3CCN(CCO)CC3)cc(=O)oc2c1
Second: Cc1cc(C)c2c(CN3CCN(C/C=C/c4ccccc4)CC3)cc(=O)oc2c1
The “hERG current change (%, negative = inhibition) at 10uM” value of the first is higher: -50.4% for the first, -76.9% for the second.

Going from Cc1cc(C)c2c(Cn3ccnc3)cc(=O)oc2c1 to CCc1ccc2oc(=O)cc(CN3CCN(CCO)CC3)c2c1, the “hERG current change (%, negative = inhibition) at 10uM” value falls from 1.13% to -14.9%.

Going from COC(=O)c1ccc(Cl)c(NC(=O)CN(c2ccc3c(c2)OCO3)S(C)(=O)=O)c1 to CC(=O)N1c2ccc(S(=O)(=O)NCC3CCC(C(=O)NCc4ccc(C)o4)CC3)cc2CC1C (stereo not drawn), the “hERG current change (%, negative = inhibition) at 10uM” value falls from 7.68% to -3.13%.

Going from O=C(O)CCC(NC(=O)c1cncc(O)c1)C(=O)O (stereo not drawn) to O=C(Nc1ccccc1)C(=O)Nc1ccc2c(c1)N(C(=O)C1CC1)CCC2, the “hERG current change (%, negative = inhibition) at 10uM” value falls from -4.94% to -5.26%.

First: CCCC1(c2ccccc2)NC(=O)N(CC(=O)N(C)Cc2c(F)cccc2Cl)C1=O (stereo not drawn)
Second: CCOc1ccc(N2C(=O)CN=C2Nc2ccccc2Cl)cc1
The “hERG current change (%, negative = inhibition) at 10uM” value of the first is higher: -2.69% for the first, -2.73% for the second.

Compared with Cc1ccc(C(C2=C(O)CC(C)(C)CC2=O)C2C(=O)CC(C)(C)CC2=O)s1 (stereo not drawn), CCc1cc(=O)oc2c(C)c(OCC(=O)NCCCN3CCOCC3)ccc12 is lower in “hERG current change (%, negative = inhibition) at 10uM” value: 14.9% for the first, -31.8% for the second.

Compared with CN=C(NC1CCCCC1)c1ccc([N+](=O)[O-])cc1, O=C1CCc2cc(S(=O)(=O)NC3CCCCC3)ccc2N1 is lower in “hERG current change (%, negative = inhibition) at 10uM” value: 1.68% for the first, -19.3% for the second.

First: Cl.OC(CN1C2=NCCCN2c2ccccc21)c1ccc(Br)cc1 (stereo not drawn)
Second: OC(CN1C2=NCCN2c2ccccc21)c1ccc(Br)cc1 (stereo not drawn)
The “hERG current change (%, negative = inhibition) at 10uM” value of the first is lower: -83.9% for the first, -71% for the second.

First: Cl.OCCN1C2=NCCCN2c2ccccc21
Second: Cl.OC(CN1C2=NCCCN2c2ccccc21)c1ccc(Cl)cc1 (stereo not drawn)
The “hERG current change (%, negative = inhibition) at 10uM” value of the first is higher: 5.78% for the first, -75.9% for the second.

Compared with O=C1CSC(=S)N1c1cccnc1, Nc1cc(=O)[nH]c(N2CCN(c3ccccc3)CC2)n1 is higher in “hERG current change (%, negative = inhibition) at 10uM” value: -7.65% for the first, 24.2% for the second.

Compared with CCOc1ncccc1C(=O)OCc1csc(CC(=O)Nc2ccccc2C)n1, CCn1ccnc1CN1CCC(n2nccc2NC(=O)c2ccccc2OC)CC1 is lower in “hERG current change (%, negative = inhibition) at 10uM” value: 0.199% for the first, -69.9% for the second.

Compared with Cc1ccc2[nH]c(O)c(N=NC(N)=S)c2c1, CCCc1cc(=O)[nH]c(Nc2ccc(Cl)cc2)n1 is lower in “hERG current change (%, negative = inhibition) at 10uM” value: 19.3% for the first, 6.28% for the second.

Compared with COc1cccc(NC(=O)Cc2cccs2)c1, COc1ccc(C(=O)Nc2ccnn2C2CCN(Cc3ccccn3)CC2)cc1 is lower in “hERG current change (%, negative = inhibition) at 10uM” value: 14.4% for the first, 5.54% for the second.

First: Cc1cc(CN2CCN(CC(=O)Nc3cc(C(F)(F)F)ccc3-n3cncn3)CC2)no1
Second: Cc1ccc(C(=O)Nc2cc(C(F)(F)F)ccc2-n2cncn2)o1
The “hERG current change (%, negative = inhibition) at 10uM” value of the first is lower: -69.8% for the first, -9.88% for the second.

Going from O=C(CC1CCCC1)Nc1cc(C(F)(F)F)ccc1-n1cncn1 to CCn1ccnc1CN1CCC(n2nccc2NC(=O)CCc2ccccc2)CC1, the “hERG current change (%, negative = inhibition) at 10uM” value rises from -10.4% to -3.91%.

First: O=C(CN1CCOCC1)Nc1ccc(N2CCN(c3ccccc3)CC2)c(F)c1
Second: COc1cc(CN2CCC(n3nccc3NC(=O)c3ccccc3OC)CC2)ccc1F
The “hERG current change (%, negative = inhibition) at 10uM” value of the first is higher: 2.59% for the first, -76.7% for the second.

First: CC(C)(C)n1ncc2c(=O)n(CC(=O)c3ccccc3)cnc21
Second: COc1ccccc1C(=O)Nc1ccnn1C1CCN(Cc2ncc[nH]2)CC1
The “hERG current change (%, negative = inhibition) at 10uM” value of the first is higher: -10.4% for the first, -16.3% for the second.

Going from O=C1CCc2cc(OCCCCc3nnnn3C3CCCCC3)ccc2N1 to COc1ccc(N2CCN(Cc3nnnn3C3CCCCC3)CC2)cc1, the “hERG current change (%, negative = inhibition) at 10uM” value rises from -64.1% to 6.34%.

Compared with CN(C(=O)COC(=O)c1cn(C)c2ccccc12)C1CCCCC1, COc1ccccc1C(=O)Nc1ccnn1C1CCN(Cc2ccn[nH]2)CC1 is lower in “hERG current change (%, negative = inhibition) at 10uM” value: 6.55% for the first, -36.1% for the second.

Compared with CCOc1ccc(CN2CCC(n3nccc3NC(=O)c3ccccc3OC)CC2)cc1, COc1ccccc1C(=O)Nc1ccnn1C1CCN(Cc2ccc3nonc3c2)CC1 is higher in “hERG current change (%, negative = inhibition) at 10uM” value: -82.8% for the first, -72.1% for the second.

Going from COc1cc(CN2CCC(n3nccc3NC(=O)C3CCOC3)CC2)ccc1F (stereo not drawn) to COc1ccc(C(=O)Nc2ccnn2C2CCN(Cc3ccc4nonc4c3)CC2)cc1, the “hERG current change (%, negative = inhibition) at 10uM” value falls from -6.78% to -43.1%.

First: COc1ccc(/C=N/Nc2nc(-c3cccnc3)nc3ccccc23)cc1OC
Second: O=C(Nc1ccon1)C(Sc1ccccc1)c1ccccc1 (stereo not drawn)
The “hERG current change (%, negative = inhibition) at 10uM” value of the first is lower: -22.2% for the first, -8.32% for the second.
